PubChem BioAssay AID1159580 (chemical genetic matrix, 2015)
About 2,000 (36%) of roughly 5,500 compounds were called active. Another 18% or so got no clear call; they are omitted. Rule as the data show it: active = normalized growth mostly below about 0.91 (no sharp cut-off); inconclusive = no clear call, values can overlap the other calls; inactive = mostly above about 0.92. The list shows a part of the results.

Assay: chemical genetic growth profiling, strain panel (AID 1159580);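 also: tested at 20 µM; growth read once vehicle control cultures reached saturation at 30 °C; 1 = growth at the plate median or of vehicle wells; lower values mean less growth of the strain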
Details: S. cerevisiae deletion strains, growth OD

Measured: normalized growth

CCc1c(C(=O)OC)ncc2[nH]c3cc(OC)c(OC)cc3c12
inactive: locus YAL040C, strain CLN3, stronger effect = lower value 0.994 | locus YCL061C, strain MRC1 (second series), stronger effect = lower value 0.994 | locus YDR150W, strain NUM1, stronger effect = lower value 0.995 | locus YDR363W, strain ESC2, stronger effect = lower value 1 | locus YER002W, strain NOP16, stronger effect = lower value 0.99 | locus YGR229C, strain SMI1, stronger effect = lower value 1.05 | locus YJR075W, strain HOC1, stronger effect = lower value 0.99 | locus YMR307W, strain GAS1, stronger effect = lower value 1.01 | locus YNL153C, strain GIM3, stronger effect = lower value 0.984 | locus YNL175C, strain NOP13, stronger effect = lower value 0.998 | locus YNL197C, strain WHI3, stronger effect = lower value 0.992 | locus YNL224C, strain SQS1, stronger effect = lower value 1.02 | locus YOR083W, strain WHI5 (second series), stronger effect = lower value 1 | locus YPL241C, strain CIN2, stronger effect = lower value 0.999

CNCC[C@@H](Oc1ccccc1)c1ccccc1
inactive: locus YAL021C, strain ccr4, stronger effect = lower value 0.976 | locus YAL026C, strain drs2, stronger effect = lower value 0.961 | locus YAL030W, strain snc1, stronger effect = lower value 0.947 | locus YBL061C, strain skt5, stronger effect = lower value 0.98 | locus YBR009C, strain hhf1, stronger effect = lower value 0.974 | locus YBR023C, strain chs3, stronger effect = lower value 0.979 | locus YBR171W, strain sec66, stronger effect = lower value 0.979 | locus YBR231C, strain swc5, stronger effect = lower value 0.984 | locus YBR279W, strain paf1, stronger effect = lower value 0.982 | locus YCL011C, strain gbp2, stronger effect = lower value 0.975 | locus YCL016C, strain dcc1, stronger effect = lower value 0.979 | locus YCL061C, strain MRC1, stronger effect = lower value 0.982 | locus YCL069W, strain vba3, stronger effect = lower value 0.978 | locus YCR088W, strain abp1, stronger effect = lower value 0.983 | locus YDL005C, strain med2, stronger effect = lower value 0.983 | locus YDL040C, strain nat1, stronger effect = lower value 0.988 | locus YDR001C, strain nth1, stronger effect = lower value 0.974 | locus YDR069C, strain doa4, stronger effect = lower value 0.965 | locus YDR137W, strain rgp1, stronger effect = lower value 1.02 | locus YDR159W, strain sac3, stronger effect = lower value 0.944 | locus YDR195W, strain ref2 0.972 | locus YDR297W, strain sur2, stronger effect = lower value 0.98 | locus YDR334W, strain swr1, stronger effect = lower value 0.951 | locus YDR335W, strain msn5, stronger effect = lower value 0.965 | locus YDR392W, strain spt3, stronger effect = lower value 0.975 | locus YEL003W, strain gim4, stronger effect = lower value 0.973 | locus YEL037C, strain rad23, stronger effect = lower value 0.988 | locus YEL061C, strain CIN8 (second series), stronger effect = lower value 0.988 | locus YER015W, strain faa2, stronger effect = lower value 0.961 | locus YER016W, strain bim1, stronger effect = lower value 0.978 | locus YER111C, strain swi4, stronger effect = lower value 0.981 | locus YER155C, strain BEM2 (second series), stronger effect = lower value 0.978 | locus YFR010W, strain ubp6, stronger effect = lower value 0.964 | locus YGL167C, strain pmr1, stronger effect = lower value 0.977 | locus YGL173C, strain kem1, stronger effect = lower value 0.954 | locus YGL227W, strain vid30, stronger effect = lower value 0.97 | locus YGL240W, strain doc1, stronger effect = lower value 0.96 | locus YGL253W, strain hxk2, stronger effect = lower value 0.984 | locus YHR013C, strain ard1, stronger effect = lower value 0.973 | locus YHR027C, strain rpn1, stronger effect = lower value 0.946 | locus YHR030C, strain SLT2, stronger effect = lower value 1.01 | locus YHR079C, strain IRE1, stronger effect = lower value 0.995 | locus YHR142W, strain chs7, stronger effect = lower value 0.973 | locus YJL092W, strain hpr5, stronger effect = lower value 0.984 | locus YJL095W, strain BCK1 (second series), stronger effect = lower value 0.971 | locus YJL095W, strain BCK1, stronger effect = lower value 0.996 | locus YJL115W, strain asf1, stronger effect = lower value 0.957 | locus YJL129C, strain trk1, stronger effect = lower value 0.99 | locus YJL154C, strain vps35, stronger effect = lower value 0.97 | locus YJL164C, strain tpk1, stronger effect = lower value 0.987 | locus YJL166W, strain qcr8, stronger effect = lower value 0.976 | locus YJL187C, strain SWE1, stronger effect = lower value 0.98 | locus YJR066W, strain TOR1, stronger effect = lower value 0.946 | locus YKL160W, strain elf1, stronger effect = lower value 0.989 | locus YKR026C, strain gcn3, stronger effect = lower value 0.977 | locus YKR091W, strain srl3, stronger effect = lower value 0.988 | locus YLL001W, strain dnm1, stronger effect = lower value 0.988 | locus YLL026W, stronger effect = lower value 0.97 | locus YLL041C, strain sdh2, stronger effect = lower value 0.968 | locus YLR027C, strain aat2, stronger effect = lower value 0.962 | locus YLR113W, strain HOG1, stronger effect = lower value 0.965 | locus YLR221C, strain rsa3, stronger effect = lower value 0.976 | locus YLR258W, strain gsy2, stronger effect = lower value 0.981 | locus YLR262C, strain YPT6 (second series), stronger effect = lower value 0.982 | locus YLR320W, strain mms22, stronger effect = lower value 0.989 | locus YLR342W, strain FKS1, stronger effect = lower value 0.976 | locus YLR357W, strain rsc2, stronger effect = lower value 1.01 | locus YLR370C, strain arc18, stronger effect = lower value 0.981 | locus YLR384C, strain iki3, stronger effect = lower value 0.972 | locus YML120C, strain ndi1, stronger effect = lower value 0.983 | locus YMR058W, strain fet3, stronger effect = lower value 0.981 | locus YMR125W, strain sto1, stronger effect = lower value 0.979 | locus YMR129W, stronger effect = lower value 0.991 | locus YMR205C, strain PFK2, stronger effect = lower value 0.958 | locus YMR231W, strain pep5, stronger effect = lower value 0.984 | locus YNL071W, strain lat1, stronger effect = lower value 0.993 | locus YNL183C, strain NPR1, stronger effect = lower value 0.958 | locus YNL209W, strain ssb2, stronger effect = lower value 0.948 | locus YNL248C, strain rpa49, stronger effect = lower value 0.974 | locus YNL322C, strain KRE1 (second series), stronger effect = lower value 0.978 | locus YNR049C, strain mso1, stronger effect = lower value 0.969 | locus YOR001W, strain rrp6, stronger effect = lower value 0.972 | locus YOR070C, strain gyp1, stronger effect = lower value 0.989 | locus YOR080W, strain dia2, stronger effect = lower value 0.973 | locus YOR083W, strain WHI5, stronger effect = lower value 0.981 | locus YOR106W, strain vam3, stronger effect = lower value 0.972 | locus YOR231W, strain MKK1, stronger effect = lower value 1.01 | locus YOR265W, strain rbl2, stronger effect = lower value 0.98 | locus YOR270C, strain vph1, stronger effect = lower value 1.01 | locus YOR290C, strain snf2, stronger effect = lower value 0.974 | locus YPL051W, strain arl3, stronger effect = lower value 0.994 | locus YPL078C, strain atp4, stronger effect = lower value 0.984 | locus YPL106C, strain sse1, stronger effect = lower value 0.924 | locus YPL240C, strain hsp82, stronger effect = lower value 0.976 | locus YPL256C, strain CLN2, stronger effect = lower value 0.992
